Test results: ChEMBL document CHEMBL1961873, “Compounds: GSK PKIS; Assays: Nanosyn kinase panel” (2012)

Experiments:
[1] = target: Mitogen-activated protein kinase kinase kinase kinase 4 (Homo sapiens) (UniProt O95819); settings: at 1 µM;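 also: reported figure is an averaged inhibition value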
[2] = target: Dual specificity mitogen-activated protein kinase kinase 1 (Homo sapiens) (UniProt Q02750); settings: at 0.1 µM
[3] = target: Dual specificity mitogen-activated protein kinase kinase 1 (Homo sapiens) (UniProt Q02750); settings: at 1 µM
[4] = target: Misshapen-like kinase 1 (Homo sapiens) (UniProt Q8N4C8); settings: at 0.1 µM
[5] = target: Misshapen-like kinase 1 (Homo sapiens) (UniProt Q8N4C8); settings: at 1 µM
[6] = target: T1, Serine/threonine-protein kinase 4 (Homo sapiens) (UniProt Q13043); settings: at 0.1 µM
T1 sequence (whole entry): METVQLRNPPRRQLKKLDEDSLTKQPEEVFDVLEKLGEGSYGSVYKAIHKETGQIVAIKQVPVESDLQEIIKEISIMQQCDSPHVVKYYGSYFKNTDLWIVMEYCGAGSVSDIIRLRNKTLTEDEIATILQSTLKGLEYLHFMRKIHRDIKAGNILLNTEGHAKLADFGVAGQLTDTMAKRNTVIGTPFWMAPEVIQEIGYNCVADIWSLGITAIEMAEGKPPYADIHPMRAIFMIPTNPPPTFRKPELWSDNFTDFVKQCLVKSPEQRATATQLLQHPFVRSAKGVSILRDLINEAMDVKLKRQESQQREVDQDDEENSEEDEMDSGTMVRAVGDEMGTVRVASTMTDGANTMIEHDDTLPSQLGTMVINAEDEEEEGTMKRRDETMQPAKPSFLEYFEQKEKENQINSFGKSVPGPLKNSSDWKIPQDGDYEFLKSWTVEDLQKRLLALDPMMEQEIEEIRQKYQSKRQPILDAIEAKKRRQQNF

[7] = target: T1, Serine/threonine-protein kinase 4 (Homo sapiens); settings: at 1 µM
[8] = target: T2, Serine/threonine-protein kinase 3 (Homo sapiens) (UniProt Q13188); settings: at 0.1 µM
T2 sequence (whole entry): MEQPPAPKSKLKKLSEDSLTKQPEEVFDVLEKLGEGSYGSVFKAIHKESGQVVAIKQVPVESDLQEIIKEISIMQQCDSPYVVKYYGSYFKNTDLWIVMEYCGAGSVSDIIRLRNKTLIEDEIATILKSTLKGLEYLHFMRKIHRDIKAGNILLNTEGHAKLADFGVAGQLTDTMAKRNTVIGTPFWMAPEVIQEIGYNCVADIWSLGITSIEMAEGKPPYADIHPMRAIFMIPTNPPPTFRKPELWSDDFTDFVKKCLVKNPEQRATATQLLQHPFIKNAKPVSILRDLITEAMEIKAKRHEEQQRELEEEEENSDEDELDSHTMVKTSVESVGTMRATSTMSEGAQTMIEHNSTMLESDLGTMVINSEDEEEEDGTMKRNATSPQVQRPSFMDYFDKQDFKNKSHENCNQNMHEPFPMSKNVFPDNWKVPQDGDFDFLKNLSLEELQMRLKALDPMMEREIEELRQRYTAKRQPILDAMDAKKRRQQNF

[9] = target: T2, Serine/threonine-protein kinase 3 (Homo sapiens); settings: at 1 µM
[10] = target: Serine/threonine-protein kinase 26 (Homo sapiens) (UniProt Q9P289); settings: at 0.1 µM
Chain of Serine/threonine-protein kinase 26 (Homo sapiens) (Q9P289 2-416 limits assumed): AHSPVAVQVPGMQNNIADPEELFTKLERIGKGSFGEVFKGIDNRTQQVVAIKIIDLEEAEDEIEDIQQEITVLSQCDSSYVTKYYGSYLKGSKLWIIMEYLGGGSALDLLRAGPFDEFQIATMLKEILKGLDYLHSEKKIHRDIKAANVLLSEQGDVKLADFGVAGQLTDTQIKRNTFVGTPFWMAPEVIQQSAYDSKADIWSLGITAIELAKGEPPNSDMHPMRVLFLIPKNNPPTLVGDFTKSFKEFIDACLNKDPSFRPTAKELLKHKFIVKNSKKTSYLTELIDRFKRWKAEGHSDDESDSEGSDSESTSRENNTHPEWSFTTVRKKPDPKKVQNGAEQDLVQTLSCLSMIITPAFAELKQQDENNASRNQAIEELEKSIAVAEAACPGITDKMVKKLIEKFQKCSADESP

Chain of Dual specificity mitogen-activated protein kinase kinase 1 (Homo sapiens) (Q02750 whole entry): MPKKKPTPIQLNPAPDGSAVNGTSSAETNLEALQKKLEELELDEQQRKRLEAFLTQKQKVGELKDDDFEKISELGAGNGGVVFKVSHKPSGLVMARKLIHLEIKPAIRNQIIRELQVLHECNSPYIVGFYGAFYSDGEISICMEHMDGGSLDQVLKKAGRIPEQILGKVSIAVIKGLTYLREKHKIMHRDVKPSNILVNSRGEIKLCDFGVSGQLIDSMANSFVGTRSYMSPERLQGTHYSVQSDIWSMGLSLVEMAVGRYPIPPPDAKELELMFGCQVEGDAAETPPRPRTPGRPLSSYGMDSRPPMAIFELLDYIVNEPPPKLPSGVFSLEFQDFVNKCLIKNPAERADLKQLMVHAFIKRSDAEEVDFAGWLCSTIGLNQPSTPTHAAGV
Chain of Mitogen-activated protein kinase kinase kinase kinase 4 (Homo sapiens) (O95819 2-1239 limits assumed): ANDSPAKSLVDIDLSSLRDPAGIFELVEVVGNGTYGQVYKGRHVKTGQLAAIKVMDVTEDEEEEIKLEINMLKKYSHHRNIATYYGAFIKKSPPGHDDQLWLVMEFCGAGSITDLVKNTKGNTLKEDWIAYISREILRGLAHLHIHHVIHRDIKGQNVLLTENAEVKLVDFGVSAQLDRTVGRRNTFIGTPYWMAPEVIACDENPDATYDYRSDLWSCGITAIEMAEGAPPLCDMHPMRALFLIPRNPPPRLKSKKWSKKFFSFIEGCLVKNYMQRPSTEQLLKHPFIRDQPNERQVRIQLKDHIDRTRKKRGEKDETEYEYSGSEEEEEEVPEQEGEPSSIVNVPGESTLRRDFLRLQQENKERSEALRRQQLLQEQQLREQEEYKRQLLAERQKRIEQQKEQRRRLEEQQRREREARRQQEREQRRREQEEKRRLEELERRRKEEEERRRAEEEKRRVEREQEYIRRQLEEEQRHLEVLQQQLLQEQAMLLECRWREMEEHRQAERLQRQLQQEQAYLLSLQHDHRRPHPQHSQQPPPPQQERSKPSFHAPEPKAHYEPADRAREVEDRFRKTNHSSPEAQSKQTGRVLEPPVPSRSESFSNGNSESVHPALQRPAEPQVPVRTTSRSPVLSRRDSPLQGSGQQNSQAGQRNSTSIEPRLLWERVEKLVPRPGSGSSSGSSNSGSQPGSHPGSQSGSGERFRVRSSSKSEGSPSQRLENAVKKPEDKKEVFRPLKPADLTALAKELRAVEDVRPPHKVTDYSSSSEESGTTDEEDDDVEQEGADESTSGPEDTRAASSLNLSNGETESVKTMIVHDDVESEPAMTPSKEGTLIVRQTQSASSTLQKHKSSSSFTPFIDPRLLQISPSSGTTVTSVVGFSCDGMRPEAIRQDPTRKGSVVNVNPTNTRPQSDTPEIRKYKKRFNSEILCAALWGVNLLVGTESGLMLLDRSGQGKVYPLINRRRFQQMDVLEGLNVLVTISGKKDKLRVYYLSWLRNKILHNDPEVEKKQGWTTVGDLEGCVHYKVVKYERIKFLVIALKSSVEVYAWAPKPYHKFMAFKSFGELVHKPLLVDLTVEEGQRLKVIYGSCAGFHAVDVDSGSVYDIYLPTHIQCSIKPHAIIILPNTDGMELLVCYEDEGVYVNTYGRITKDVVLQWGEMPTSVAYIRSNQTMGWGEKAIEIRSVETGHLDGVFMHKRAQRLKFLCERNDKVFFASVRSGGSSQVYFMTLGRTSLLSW
Chain of Misshapen-like kinase 1 (Homo sapiens) (Q8N4C8 whole entry, looked up): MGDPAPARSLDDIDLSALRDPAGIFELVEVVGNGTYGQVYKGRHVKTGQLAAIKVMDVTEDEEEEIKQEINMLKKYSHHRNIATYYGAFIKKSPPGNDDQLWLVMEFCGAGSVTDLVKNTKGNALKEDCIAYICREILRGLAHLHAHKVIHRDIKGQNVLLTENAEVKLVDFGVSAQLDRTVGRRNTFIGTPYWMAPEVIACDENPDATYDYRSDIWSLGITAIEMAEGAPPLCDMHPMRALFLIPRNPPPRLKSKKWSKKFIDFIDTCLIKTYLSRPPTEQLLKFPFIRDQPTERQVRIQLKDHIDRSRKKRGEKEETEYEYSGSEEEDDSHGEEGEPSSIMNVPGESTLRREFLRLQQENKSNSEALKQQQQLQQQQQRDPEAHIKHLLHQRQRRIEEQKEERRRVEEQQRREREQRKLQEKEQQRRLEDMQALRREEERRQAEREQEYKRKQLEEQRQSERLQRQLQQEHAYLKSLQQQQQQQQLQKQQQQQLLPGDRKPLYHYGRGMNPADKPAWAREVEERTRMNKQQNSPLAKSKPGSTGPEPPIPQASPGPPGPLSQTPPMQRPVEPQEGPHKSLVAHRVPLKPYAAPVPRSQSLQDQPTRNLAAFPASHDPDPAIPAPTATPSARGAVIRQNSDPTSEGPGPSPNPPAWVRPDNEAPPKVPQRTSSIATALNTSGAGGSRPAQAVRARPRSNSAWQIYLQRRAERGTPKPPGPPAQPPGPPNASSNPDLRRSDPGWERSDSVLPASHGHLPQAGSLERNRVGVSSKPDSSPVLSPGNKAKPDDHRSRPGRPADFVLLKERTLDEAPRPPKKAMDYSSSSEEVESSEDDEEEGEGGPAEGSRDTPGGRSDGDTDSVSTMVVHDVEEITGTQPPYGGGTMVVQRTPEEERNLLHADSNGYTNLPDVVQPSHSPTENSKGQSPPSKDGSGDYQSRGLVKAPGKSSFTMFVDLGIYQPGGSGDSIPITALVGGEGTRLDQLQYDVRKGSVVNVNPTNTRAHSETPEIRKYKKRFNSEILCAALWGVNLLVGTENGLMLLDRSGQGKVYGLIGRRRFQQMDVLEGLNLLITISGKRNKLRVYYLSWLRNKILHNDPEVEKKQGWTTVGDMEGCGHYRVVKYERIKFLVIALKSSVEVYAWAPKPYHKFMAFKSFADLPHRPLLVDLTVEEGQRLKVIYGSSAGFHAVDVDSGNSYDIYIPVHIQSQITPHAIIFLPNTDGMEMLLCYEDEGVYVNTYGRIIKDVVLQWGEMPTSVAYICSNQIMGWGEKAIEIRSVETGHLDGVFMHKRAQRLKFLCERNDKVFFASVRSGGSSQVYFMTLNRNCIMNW

Structure (SMILES)	inhibition [1]	inhibition [2]	inhibition [3]	inhibition [4]	inhibition [5]	inhibition [6]	inhibition [7]	inhibition [8]	inhibition [9]	inhibition [10]
CC1=C(C(=O)Nc2ccc3[nH]ncc3c2)C(c2ccc(F)cc2)NC(=O)N1 (stereo not given)	11.1%	2.25%	5.95%	7.37%	13%	1.11%	5.91%	1.29%	6.58%	0.66%
O=C1NC(=O)C(c2ccc(Cl)cc2)=C1Nc1ccc(Cl)c(C(=O)O)c1	0.73%	-2.44%	-3.36%	-0.82%	-0.69%	-1.86%	-3.6%	-2.71%	-2.5%	-0.06%
Nc1ncnc2occ(-c3ccc(NC(=O)Nc4cc(C(F)(F)F)cc(C(F)(F)F)c4)cc3)c12	5.19%	0.93%	3.12%	5.87%	-1.47%	3.59%	6.92%	4.8%	5.55%	-0.71%
Cc1ccc(C(=O)NC2CCCCC2)cc1-c1ccc(C(=O)NCC2CC2)cc1	0.87%	4.37%	4.68%	4.93%	1.64%	5.76%	4.46%	6.92%	4.05%	1.41%
Cc1nnc(-c2ccc(C)c(-c3ccc(C(=O)Nc4cccc(C#N)c4)cc3)c2)o1	10.6%	2.51%	1.55%	4.46%	9.13%	1.52%	6%	2.65%	6.4%	-1.07%
[O-][S+]1CCN(Cc2ccc(-c3ccc4ncnc(Nc5ccc(OCc6ccccc6)c(F)c5)c4c3)o2)CC1	-0.28%	2.4%	3.03%	4.17%	1.42%	2.61%	2.36%	2.82%	3.06%	-0.81%
Fc1cccc(COc2ccc(Nc3ncnc4sc(-c5cccs5)cc34)cc2Cl)c1	6.34%	2.3%	4%	1.45%	2.51%	0.07%	0.3%	-1.67%	-0.19%	-0.02%
CS(=O)(=O)CCN(CC#N)Cc1ccc(-c2ccc3ncnc(Nc4ccc(OCc5cccc(F)c5)c(Cl)c4)c3c2)o1	5%	2.47%	0.44%	3.04%	3.9%	0.41%	0.1%	0.67%	1.66%	-1.31%
Cn1cc(C=C2C(=O)Nc3cccnc32)c2ccccc21	29%	2.69%	7.29%	7.13%	23.6%	13.7%	47.9%	10.5%	33.8%	1.41%
CC(C)=Cc1cccc2c1/C(=N/Nc1ccc(S(N)(=O)=O)cc1)C(=O)N2	31.3%	0.02%	2.23%	3.63%	25.1%	66.6%	84.5%	52.6%	82.4%	4.55%
c1cnn2ncc(-c3ccnc(Nc4ccc5c(c4)OCCO5)n3)c2c1	51.5%	7.35%	27.8%	9.95%	40.4%	7.88%	19.1%	7.54%	16.1%	-1.31%
COc1ccc(-c2coc3ncnc(N)c23)cc1	10.2%	5.34%	5.29%	12.5%	8.75%	7.11%	8.23%	6.08%	6.94%	-0.2%
CNC(=O)c1cncc(/C=C/c2c(Cl)cccc2Cl)c1	23%	1.66%	1.76%	7.96%	19.3%	3.04%	7.53%	4.32%	8.47%	-1.2%
Nc1ncnc2occ(-c3ccc(NC(=O)Nc4cccc(C(F)(F)F)c4)cc3)c12	12.3%	4.53%	4.91%	3.8%	8.17%	5.73%	15.6%	5.7%	13.3%	-2.6%
CS(=O)(=O)CCNCc1ccc(-c2ccc3ncnc(Nc4ccc(OCc5ccccc5)c(Cl)c4)c3c2)o1	3.37%	1.17%	1.86%	1.93%	1.65%	0.89%	2.54%	-1.21%	0.47%	0.75%
CCn1c(-c2nonc2N)nc2ccncc21	3.87%	2.48%	1.41%	3.12%	3.29%	2.91%	1.83%	3.05%	1.74%	1.67%
COc1ccc(-c2ccncc2)cc1C(N)=O	11.4%	4.89%	4.05%	6.61%	8.92%	3.27%	7.82%	4.87%	6.68%	-1.91%

Structure (SMILES)	inhibition [1]	inhibition [2]	inhibition [3]	inhibition [4]	inhibition [5]	inhibition [6]	inhibition [7]	inhibition [8]	inhibition [9]	inhibition [10]
COC(=O)Nc1nc2cc(Oc3cccc(NC(=O)Nc4cc(C(F)(F)F)ccc4F)c3)ccc2[nH]1	4.32%	0.59%	0.38%	1.15%	3.21%	-1.6%	0.24%	-1.24%	0.17%	0.73%
O=C(Nc1n[nH]c2nc(-c3ccco3)c(Br)cc12)C1CC1	8.55%	3.9%	3.63%	5.14%	8.29%	5.17%	4%	6.08%	5.58%	-1.82%
CC1=C(C(=O)Nc2ccc3[nH]ncc3c2)C(c2ccc(Cl)c(Cl)c2)CC(=O)N1 (stereo not given)	3.96%	4.74%	30.5%	1.68%	1.98%	1.25%	4.28%	1.27%	2.63%	-1.2%
NC(=O)c1ccc(-c2nc(-c3ccccn3)c(-c3ccc4c(c3)OCO4)[nH]2)cc1	5.75%	3.95%	3.52%	2.63%	7.53%	3.9%	3.51%	4.2%	3.42%	-0.92%
NS(=O)(=O)c1cccc(-c2ccc3c(NC(=O)C4CC4)n[nH]c3c2)c1	10%	-1.43%	2.83%	1.11%	8.09%	-3.97%	-4.72%	-3.79%	-2.35%	0%
NS(=O)(=O)c1ccc(N/N=C2\C(=O)Nc3ccc(C(=O)NCCc4c[nH]cn4)cc32)cc1	40%	6.81%	16.3%	11.2%	32.6%	56.3%	86.7%	46.5%	83.5%	-0.45%
CCn1c(-c2nonc2N)nc2c(C#CC(C)(C)O)nc(OC[C@@H](N)c3ccccc3)cc21	14.1%	-0.93%	3.8%	-1.26%	9.85%	-2.01%	15.2%	-1.88%	11.8%	1.4%
COC(=O)Nc1nc2cc(Oc3ccc(NC(=O)Nc4cccc(C(=O)O)c4)cc3)ccc2[nH]1	5.9%	0.36%	0.97%	1.59%	4.38%	7.79%	11.2%	7.55%	10.9%	1.75%
NCc1ccc(-c2nc(-c3ccc(Cl)c(O)c3)c(-c3ccncc3)[nH]2)cc1	17.2%	0.8%	2.23%	4.99%	14.1%	0.18%	0.25%	-1%	-1.23%	0.12%
CS(=O)(=O)CCNCc1nc(-c2ccc3ncnc(Nc4ccc(F)c(Cl)c4)c3c2)cs1	4.84%	1.19%	2.66%	2.93%	3.2%	4.8%	6.35%	5.67%	4.59%	2.56%
Cc1nn(C)c2cc(N(C)c3ccnc(Nc4cccc(S(N)(=O)=O)c4)n3)ccc12	84.1%	3.83%	4.09%	44.2%	83.8%	1.85%	3.69%	1.21%	3.34%	-0.82%
CCCN1CCC=C(c2ccc(Nc3nc(Nc4ccccc4C(N)=O)c4cc[nH]c4n3)c(C)c2)C1	65.3%	7.02%	28.7%	14.8%	55.2%	9.53%	42.5%	5.37%	21.2%	-2.63%
O=C1NC(=O)C(c2cccc(Cl)c2)=C1Nc1ccc(O)c(Cl)c1	7.19%	0.81%	7.65%	2.81%	7.79%	33.6%	75.2%	24.3%	66.8%	1.93%
COc1cc2ncn(-c3cc(O[C@@H](C)c4ccccc4Cl)c(C(N)=O)s3)c2cc1OC	32%	4.3%	3.99%	9.25%	28.5%	8.63%	40.3%	11.8%	34.8%	-3.61%
CN1CCC(C(=O)Nc2n[nH]c3nnc(-c4ccccc4)cc23)CC1	14.1%	6.89%	5.56%	6.64%	14.6%	4.72%	13%	5.88%	9.3%	-0.64%
Nc1nc(-c2ccc3c(c2)C(=Cc2cc(Br)c(O)c(Br)c2)C(=O)N3)cs1	75.3%	-1.03%	-1.25%	10.2%	56.9%	-2.22%	9.55%	-2.3%	12.2%	0.73%
